Sampled rows, rich in hits. Any-hit rate of the full collection: about 9.5%.
HPGD inh: qHTS Assay for Inhibitors of HPGD (15-Hydroxyprostaglandin Dehydrogenase). AID 894, 2007. Potency, µM, usual class: inhibitors. 4.3% of 150,000 active. purified HPGD, NADH fluorescence kinetic, PGE2 substrate. 15-hydroxyprostaglandin dehydrogenase [NAD(+)] (Homo sapiens), P15428; active means well fitted inhibition curve with a large enough effect, not every such curve was filed as active; inconclusive means small, poorly fitted or top-dose-only effect, or another doubt; inactive means no such curve, though single readings can be large or run the other way
Target sequence (P15428 whole entry, looked up): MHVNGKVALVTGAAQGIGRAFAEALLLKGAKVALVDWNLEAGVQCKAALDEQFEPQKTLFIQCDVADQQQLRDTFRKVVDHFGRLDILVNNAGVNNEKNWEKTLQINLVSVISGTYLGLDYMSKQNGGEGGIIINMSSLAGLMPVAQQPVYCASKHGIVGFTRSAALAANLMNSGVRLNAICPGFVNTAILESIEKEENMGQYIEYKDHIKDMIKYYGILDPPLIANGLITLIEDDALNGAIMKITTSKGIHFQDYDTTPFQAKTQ
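NADH formation kinetics: reaction with 30 uM PGE2 and 1 mM NAD+ (final), 20 nM enzyme, Tris-HCl pH 8 with Tween 20, after 15 min compound preincubation at room temperature. Fluorescence change, last versus first of five reads.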
Tau fluor cs: Counterscreen qHTS for Inhibitors of Tau Fibril Formation, Fluorescence Polarization; AID 1463, 2008; tau K18 P301L Alexa594 fluorescence, heparin fibrillization; 0.93% of 280,000 active; Potency, µM (series often up to 57.7 µM); further: nearly all actives have a fitted effect of over 55% in size
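Human tau K18 P301L (15 uM unlabeled, 0.24 uM Alexa 594-labeled) in 100 mM sodium acetate pH 7 with 20 uM heparin, 6 hr at 37 C. ThT 30 uM added, 1 hr ambient; Alexa 594 FP and total fluorescence read at 555/632 nm.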
NPSR antagonist: qHTS Assay for Antagonists of the Neuropeptide S Receptor: cAMP Signal Transduction | Potency, µM (series often up to 38.3 µM), actives largely listed as inhibitors | Q6W5P4 | CHO-NPSR cells, cAMP TR-FRET, antagonist mode | 1% of 220,000 active; further: nearly all actives have a fitted effect of over 50% in size
Target sequence (Q6W5P4 whole entry, looked up): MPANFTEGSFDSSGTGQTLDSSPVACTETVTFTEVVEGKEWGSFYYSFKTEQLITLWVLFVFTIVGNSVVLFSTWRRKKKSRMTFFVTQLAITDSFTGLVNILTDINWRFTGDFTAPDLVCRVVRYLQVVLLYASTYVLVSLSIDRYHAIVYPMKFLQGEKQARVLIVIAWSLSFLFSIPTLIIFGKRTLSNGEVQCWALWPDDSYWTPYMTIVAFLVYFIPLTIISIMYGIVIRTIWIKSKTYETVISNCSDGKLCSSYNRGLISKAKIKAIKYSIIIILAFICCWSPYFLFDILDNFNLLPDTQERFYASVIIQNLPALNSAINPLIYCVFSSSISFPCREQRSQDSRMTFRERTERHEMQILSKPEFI
Tau FP inhib: qHTS for Inhibitors of Tau Fibril Formation, Fluorescence Polarization | K18 P301L tau heparin fibrillization, Alexa594 FP, 6 h | Potency, µM (doses to about 57.7 µM), hits mostly inhibitors | 0.39% of 280,000 active; further: nearly all actives have a fitted effect of over 55% in size
Target sequence (P10636 561-689 P618L limits assumed): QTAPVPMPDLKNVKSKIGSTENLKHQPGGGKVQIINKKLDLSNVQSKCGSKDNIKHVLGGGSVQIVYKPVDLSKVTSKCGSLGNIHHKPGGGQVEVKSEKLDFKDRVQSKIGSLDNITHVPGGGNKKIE
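Steps: dispense K18 P301L tau (15 uM plus 0.24 uM Alexa 594 tracer, final) in pH 7 sodium acetate; add compound; add heparin (20 uM final); incubate 6 hr, 37 C; add ThT (30 uM final); after 1 hr ambient, read FP.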
Tau ThT inhib: qHTS for Inhibitors of Tau Fibril Formation, Thioflavin T Binding; recombinant tau K18 P301L (four-repeat tau fragment), heparin-induced fibrillization, ThT fluorescence; 2.1% of 270,000 active; Potency, µM (highest dose often 57.4 µM), usual class: inhibitors; further: nearly all actives have a fitted effect of over 55% in size
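Recombinant human tau K18 fragment […] carrying P301L, 15 uM unlabeled plus 0.24 uM Alexa 594-labeled, was fibrillized with 20 uM heparin in 100 mM sodium acetate pH 7 for 6 hr at 37 C; 30 uM ThT fluorescence read after 1 hr.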
ALDH1A1 block: qHTS Assay for Inhibitors of Aldehyde Dehydrogenase 1 (ALDH1A1). Aldehyde dehydrogenase 1A1 (Homo sapiens), P00352. Purified ALDH1A1, NADH fluorescence, propionaldehyde substrate. Potency, µM (highest dose often 75.3 µM), hits mostly inhibitors. 7.3% of 220,000 active. AID 1030, 2008; active means well fitted inhibition curve with a large enough effect, not every such curve was filed as active; inconclusive means small, poorly fitted or top-dose-only effect, or another doubt; inactive means no such curve, though single readings can be large or run the other way
Large screens that a line does not name were inactive; [ ] = dose if it differs, or a comment. Unless noted, the call rests on the fitted dose curve; in most records, active means well fitted curve in the direction sought with a large enough effect; inconclusive means small, poorly fitted or top-dose-only effect, or another doubt; inactive means no such curve, though single readings can be large; an effect the other way counts as inactive or inconclusive.

Cc1ccc(S(=O)(=O)N2CCc3nc(-c4ccccc4)c4c(c3C2)CO[C@@H](C)C4)cc1	none (no result: NPSR antagonist)
COc1ccc(N2CCN(C3CC(=O)N(C)C3=O)CC2)cc1 (centres undefined)	none
COc1ccc(-c2cc(=O)c3ccccc3s2)cc1	HPGD inh 7.94µM, Tau ThT inhib inconclusive, ALDH1A1 block inconclusive
COC(=O)NC(c1cccc(C)c1)C(C(C)=O)C(=O)OC (centres undefined)	none (no result: HPGD inh, NPSR antagonist)
CCC(=O)Nc1cccc(NC(=O)CSc2nnnn2Cc2ccccc2)c1	ALDH1A1 block 20µM
CCOc1ccc(OCc2cccc(C(=O)N3CCCC3)c2)cc1	none
COc1ccc2c(c1)O[C@H](c1cccc(C(F)(F)F)c1)[C@@H](O)C2=O	none (no result: HPGD inh, NPSR antagonist)
O=C(c1ccccc1)N(Cc1ccc(F)cc1)C1CCS(=O)(=O)C1 (centres undefined)	ALDH1A1 block inconclusive
C=CCN(CC=C)S(=O)(=O)c1ccc(NC(=S)NC(=O)c2ccco2)cc1	ALDH1A1 block 22µM
COCC(O)CSc1c([N+](=O)[O-])nc(C)n1Cc1ccc(OC)c([N+](=O)[O-])c1 (centres undefined)	ALDH1A1 block 25µM
COc1ccc(N=C2SCC(c3ccc(C)cc3)=NN2CCO)cc1	Tau fluor cs inconclusive, Tau ThT inhib inconclusive, ALDH1A1 block inconclusive (no result: HPGD inh)
CCOC(=O)c1ccc(NC(=O)C(C)NS(=O)(=O)c2ccc(OC)cc2)cc1 (centres undefined)	HPGD inh inconclusive, ALDH1A1 block 14µM
O=C(/C=C/c1cccc([N+](=O)[O-])c1)NC(=S)Nc1ccccc1C(=O)O	Tau FP inhib inconclusive, Tau ThT inhib 17.8µM, ALDH1A1 block inconclusive (no result: HPGD inh)
CN1CCN(C=Nc2nc3ccccc3nc2N2CCCC2)CC1	ALDH1A1 block inconclusive (no result: HPGD inh)
Cc1nn(C(C)C(=O)NC2C(=O)N3C(C(=O)O)=C(CSc4nnnn4C)CSC23)cc1Cl (centres undefined)	Tau ThT inhib inconclusive, ALDH1A1 block inconclusive (no result: HPGD inh)
Cc1ccc(OCc2ccc(C(=O)N3CCOCC3)cc2)cc1C	HPGD inh 25µM
CCCNC(=O)C1CCN(S(=O)(=O)c2ccc(Br)cc2)CC1	none
CCC1Cc2c(nc(N)c3c(N)nc(N4CCCCC4)c(C#N)c23)O1 (centres undefined)	Tau fluor cs 16µM[quencher], Tau ThT inhib inconclusive, ALDH1A1 block inconclusive (no result: HPGD inh)
CN1CCN(C2(CNC(=O)c3ccc(C(C)(C)C)cc3)CCCCC2)CC1	none (no result: HPGD inh, NPSR antagonist, ALDH1A1 block)
COc1ccc(-c2cc(C(=O)OCC(=O)Nc3ccc4c(c3)OCO4)c3ccccc3n2)cc1	HPGD inh inconclusive, Tau fluor cs 8.9µM[quencher], Tau ThT inhib inconclusive, ALDH1A1 block inconclusive
CCOC(=O)CCCCC1=CC2=CC(=O)C(C)(O)C(=O)C2=CO1 (centres undefined)	Tau ThT inhib inconclusive (no result: HPGD inh, NPSR antagonist)
CCOc1ccc(C2c3[nH]c4ccccc4c3CCN2C(=O)Cn2cncn2)cc1 (centres undefined)	none (no result: HPGD inh)
Cc1ccc(C(c2nnnn2CC2CCCO2)N2CCN(C(=O)c3ccco3)CC2)cc1 (centres undefined)	ALDH1A1 block 16µM
Cc1ccc(C(=O)CNc2cccc([N+](=O)[O-])c2)cc1	Tau ThT inhib inconclusive, ALDH1A1 block 13µM (no result: HPGD inh)
Cc1nc(-n2nc(C)c(CCC(C)C)c2C)sc1C(=O)Nc1ccc(Cl)cc1	none (no result: HPGD inh, NPSR antagonist, ALDH1A1 block)
COc1cc(C(=O)O/N=C2\C=CC(=O)C(C)=C2)cc(OC)c1OC	Tau fluor cs inconclusive, Tau ThT inhib inconclusive, ALDH1A1 block 14.1µM
Nc1cc(-c2ccc(OC(F)(F)F)cc2)nn1-c1ccc(Cl)c(Cl)c1	Tau fluor cs 13µM[quencher], Tau FP inhib inconclusive, Tau ThT inhib 20µM (no result: HPGD inh)
c1cncc(-c2nn3c(Cn4cnc5ccccc54)nnc3s2)c1	HPGD inh 3.16µM, ALDH1A1 block 1µM
CN(C)c1ccc(/C=C/C(O)=C2/C(=O)N(C)C3(C)CC2c2ccccc2O3)cc1 (centres undefined)	Tau fluor cs inconclusive, Tau ThT inhib inconclusive, ALDH1A1 block 20µM
CCCCc1ccc(NC=C2C(=O)OC3(CCCCC3)OC2=O)cc1	NPSR antagonist inconclusive, ALDH1A1 block inconclusive
Oc1ccc(N=Nc2ccc3c(c2)OCCO3)c(O)c1	Tau fluor cs inconclusive, Tau ThT inhib 3.16µM (no result: HPGD inh, ALDH1A1 block)
Cc1ccc(N2C(=O)C3C4C=CC(CNC(=S)Nc5ccc(Cl)cc5)(O4)C3C2=O)cc1 (centres undefined)	HPGD inh inconclusive, ALDH1A1 block 0.32µM
C=CCn1c(SCC(=O)NC23CC4CC(CC(C4)C2)C3)nc2cc(C(=O)O)ccc2c1=O	ALDH1A1 block 13µM (no result: HPGD inh)
CCN1C(=O)c2cccc3c(S(=O)(=O)Nc4ccccc4)ccc1c23	Tau fluor cs inconclusive, ALDH1A1 block 1µM
N=c1sc2ccccc2n1-c1ccccc1	none
O=C(c1c[nH]c(C(=O)N2CCN(c3ccccc3F)CC2)c1)c1cccc(Cl)c1Cl	ALDH1A1 block inconclusive (no result: HPGD inh)
COc1ccccc1C(=O)CSc1n[nH]c(N)n1	ALDH1A1 block 11µM
CCOC(=O)CCc1c(C)nc(SCCN2CCCC2)c(C#N)c1C	none
Cc1ccc(C(=O)c2ccc(C)cc2)cc1	ALDH1A1 block inconclusive (no result: HPGD inh)
COc1ccc(C2(CNC(=O)/C=C\c3ccco3)CCCC2)cc1OC	HPGD inh inconclusive, Tau FP inhib inconclusive, Tau ThT inhib inconclusive, ALDH1A1 block 3.5µM
Cn1c(CCNC(=O)c2cccs2)nnc1SCC(=O)N1CCN(c2ccccc2)CC1	ALDH1A1 block 28.2µM
O=c1c2c(nc3nc(NCc4ccccc4Cl)[nH]n13)CCC2	none (no result: HPGD inh)
COCCn1c(=O)[nH]c(=O)c2c1nc(-c1ccc(-c3ccc(Cl)cc3[N+](=O)[O-])o1)n2Cc1ccccc1	HPGD inh inconclusive, Tau ThT inhib inconclusive, ALDH1A1 block inconclusive
CC(/C=C/c1ccco1)=N\NC(=O)CNc1ccc2ccccc2c1	Tau fluor cs inconclusive, Tau ThT inhib 7.9µM, ALDH1A1 block 7.9µM (no result: HPGD inh)
COc1cc(NC2c3ncccc3C(=O)N2Cc2ccco2)cc(OC)c1 (centres undefined)	NPSR antagonist inconclusive, ALDH1A1 block 16µM
O=C(NN=C1C2CC3CC(C2)CC1C3)c1cccs1	ALDH1A1 block 20µM
O=C(COC(=O)c1ccc(S(=O)(=O)N2CCCC2)cc1)NCc1ccco1	none (no result: HPGD inh, ALDH1A1 block)
C=CCCC(=O)Nc1nc(C)c(-c2csc(Nc3cc(Cl)ccc3OC)n2)s1	HPGD inh inconclusive, Tau fluor cs 14.1µM[quencher], Tau ThT inhib inconclusive, ALDH1A1 block inconclusive
CCN1C(=O)c2cccc3c(S(=O)(=O)NCc4cccnc4)ccc1c23	ALDH1A1 block inconclusive
CCc1cc(-c2n[nH]c(=S)n2CC)cs1	ALDH1A1 block inconclusive
COc1ccc(Cl)cc1-c1nc(SCC(N)=O)n[nH]1	none (no result: HPGD inh, ALDH1A1 block)
Cc1ccc(Nc2nnc(-c3ccc(C)c(S(=O)(=O)N4CCN(C)CC4)c3)c3ccccc23)c(C)c1	none (no result: HPGD inh, NPSR antagonist, ALDH1A1 block)

From PubChem
